Growth data for nine compounds are collected here from PubChem BioAssay (NCI).

This is part of a sample that, as a whole, favours compounds with a hit. Of some 83,000 tested, about 20% had one in any assay.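 Percent growth is the endpoint: 0 to 100 indicates growth inhibition (40 means 60% inhibition), 0 means no net growth, and negative values indicate cell death.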 Values without a mark were called inactive. Calls of active or inactive are those of the source. How the source made its calls: active means growth percent below 10; inactive means the rest.

Holding throughout (assay): NCI-60 one-dose screen, 48 h (100 = growth as untreated, 0 = no growth, -100 = all killed)
One assay has as its system HCT-15 colon. The settings on record: 10 µM unless noted.
A further assay has as its system HT29 colon. The settings on record: 10 µM unless noted.
In a further assay the test system is SNB-75 CNS. The settings on record: 10 µM unless noted.
Another assay has as its system SNB-19 CNS. Particulars: 10 µM unless noted.
The next assay relates to U251 CNS. The settings on record: 10 µM unless noted.
Another assay concerns PC-3 prostate. Particulars: 10 µM unless noted.
The next assay relates to SK-MEL-5 melanoma. The settings on record: 10 µM unless noted.
The test system of the next assay is UACC-62 melanoma. Particulars: 10 µM unless noted.
The subject of the next assay is LOX IMVI melanoma. Particulars: 10 µM.
The next assay relates to SK-MEL-28 melanoma. The settings on record: 10 µM unless noted.
A further assay has as its system SK-MEL-2 melanoma. The settings on record: 10 µM unless noted.
The next assay has as its system EKVX NSCLC. Particulars: 10 µM unless noted.
In the next assay the test system is SN12C renal. The settings on record: 10 µM unless noted.
The subject of the next assay is UO-31 renal. The settings on record: 10 µM unless noted.
Another assay concerns TK-10 renal. Particulars: 10 µM unless noted.
Another assay concerns CAKI-1 renal. Particulars: 10 µM unless noted.
A further assay has as its system A498 renal. The settings on record: 10 µM unless noted.
A further assay has as its system CCRF-CEM leukemia. Particulars: 10 µM unless noted.
The test system of a further assay is MOLT-4 leukemia. Particulars: 10 µM unless noted.
The test system of another assay is ACHN renal. Particulars: 10 µM unless noted.

Consider `Clc1ccc(C(SCc2ccccc2)SCc2ccccc2)cc1`, for which the growth in the assay with HCT-15 colon was 97.8%; in the assay with HT29 colon, 90.9%; with SNB-75 CNS it was 91.3%; with SNB-19 CNS it was 105%; in the assay with U251 CNS, 88.7%; with PC-3 prostate it was 85.9%. For the same compound, the growth with SK-MEL-5 melanoma is 98.8%; with UACC-62 melanoma, 82.1%; in the assay on LOX IMVI melanoma it was 94.3%; with SK-MEL-28 melanoma it was 96.3%; in the assay with SK-MEL-2 melanoma, 103%; with EKVX NSCLC, 89.9%. Further, the growth with SN12C renal is 104%; with UO-31 renal, 90%; with TK-10 renal, 104%; in the assay on CAKI-1 renal, 85%; in the assay with A498 renal it was 81.3%; in the assay with CCRF-CEM leukemia it was 83.4%. Besides, the growth in the assay with MOLT-4 leukemia is 84.9%.
In the case of `CC(=O)OCC1CCC(COC(C)=O)CC1` (stereo unspecified), the growth in the assay with HCT-15 colon was 95%; with HT29 colon it was 68.6%; with SNB-75 CNS, 87.4%; in the assay with SNB-19 CNS, 109%; in the assay with U251 CNS, 105%; with PC-3 prostate, 111%. In addition, the growth in the assay with SK-MEL-5 melanoma was 103%; in the assay with UACC-62 melanoma, 97.7%; in the assay on LOX IMVI melanoma, 94%; in the assay with SK-MEL-28 melanoma, 102%; in the assay on SK-MEL-2 melanoma, 89.8%; with EKVX NSCLC, 94.3%. The growth was 110% with SN12C renal; 91.9% in the assay with UO-31 renal; 89.1% with TK-10 renal; 109% with A498 renal; 115% with CCRF-CEM leukemia; 93.1% in the assay with MOLT-4 leukemia.
Turning to `CC(=O)NC(CCC(=O)c1ccccc1)C(=O)O` (stereo unspecified), the growth in the assay with HCT-15 colon was 104%; with HT29 colon, 93.6%; in the assay on SNB-75 CNS it was 90%; in the assay with SNB-19 CNS, 101%; with U251 CNS, 87.6%; in the assay with PC-3 prostate, 80.2%. The growth in the assay with SK-MEL-5 melanoma is 97%; with UACC-62 melanoma, 97.4%; in the assay on LOX IMVI melanoma, 100%; with SK-MEL-28 melanoma, 105%; in the assay on SK-MEL-2 melanoma, 104%; in the assay on EKVX NSCLC it was 99.2%. In addition, the growth in the assay on SN12C renal was 98.5%; in the assay on UO-31 renal, 98.5%; in the assay with ACHN renal it was 108%; with CAKI-1 renal, 102%; in the assay on A498 renal, 99.4%.
For the compound `COc1cccc2c1Cc1ccccc1-2`, the growth is 114% in the assay with HCT-15 colon; 100% in the assay with HT29 colon; 110% in the assay on SNB-75 CNS; 94.4% in the assay with SNB-19 CNS; 103% in the assay with U251 CNS; 91.1% in the assay with PC-3 prostate. Moreover, the growth in the assay with SK-MEL-5 melanoma was 100%; in the assay with UACC-62 melanoma, 99.3%; in the assay on LOX IMVI melanoma, 80.3%; in the assay with SK-MEL-28 melanoma, 115%; with SK-MEL-2 melanoma, 110%; in the assay with EKVX NSCLC, 102%. The growth with SN12C renal was 108%; in the assay on UO-31 renal it was 88.6%; in the assay on ACHN renal it was 114%; in the assay on CAKI-1 renal, 98.3%; with CCRF-CEM leukemia, 104%; in the assay with MOLT-4 leukemia, 113%.
Take `Nc1nc2nnc(-c3ccccc3)c(-c3ccccc3)n2n1`: the growth was 94.7% with HCT-15 colon; 97.4% in the assay with HT29 colon; 91.4% in the assay on SNB-75 CNS; 80% with SNB-19 CNS; 111% in the assay with U251 CNS; 86.5% in the assay on PC-3 prostate. The growth in the assay on SK-MEL-5 melanoma is 86.5%; in the assay with UACC-62 melanoma it was 87.8%; in the assay with LOX IMVI melanoma it was 87.6%; in the assay with SK-MEL-28 melanoma, 86.3%; with SK-MEL-2 melanoma it was -2.91% (active); with EKVX NSCLC, 92.8%. The growth with SN12C renal is 94.7%; in the assay on UO-31 renal, 106%; in the assay with TK-10 renal, 121%; with CAKI-1 renal, 96.2%; in the assay on A498 renal, 87.4%; in the assay on CCRF-CEM leukemia, 102%. The growth in the assay on MOLT-4 leukemia was 103%.
On to `CC1=CC(=Nc2ccc(N(C)C)cc2)C=C(C)C1=O`, for which the growth in the assay with HCT-15 colon was 85.7%; with HT29 colon, 98.6%; in the assay on SNB-75 CNS it was 75.8%; in the assay on SNB-19 CNS, 106%; with U251 CNS, 92.7%; with PC-3 prostate it was 69.9%. Further, the growth with SK-MEL-5 melanoma was 74%; in the assay with UACC-62 melanoma, 37.7%; with LOX IMVI melanoma, 46.4%; in the assay with SK-MEL-28 melanoma it was 96.8%; in the assay on SK-MEL-2 melanoma it was 110%; in the assay with EKVX NSCLC, 93%. In addition, the growth in the assay with SN12C renal was 97.3%; in the assay on UO-31 renal, 62.3%; with ACHN renal, 77.3%; with CAKI-1 renal, 91.2%; in the assay with A498 renal, 76.8%; with CCRF-CEM leukemia, 76.1%. In the assay with MOLT-4 leukemia, the growth was 87.6%.
With `Cc1ccc[n+](CCC(N)=O)c1`, the growth with HCT-15 colon was 111%; in the assay with HT29 colon, 98.1%; in the assay with SNB-75 CNS, 87%; with SNB-19 CNS, 104%; in the assay on U251 CNS it was 87.4%; in the assay on PC-3 prostate, 86.1%. For the same compound, the growth in the assay on SK-MEL-5 melanoma was 102%; in the assay on UACC-62 melanoma, 101%; in the assay on LOX IMVI melanoma, 82%; in the assay with SK-MEL-28 melanoma it was 99.9%; in the assay on SK-MEL-2 melanoma it was 97.7%; with EKVX NSCLC it was 90.2%. The growth is 92% in the assay on SN12C renal; 85.9% with UO-31 renal; 94.9% in the assay on TK-10 renal; 91.6% in the assay on CAKI-1 renal; 90.8% in the assay with CCRF-CEM leukemia; 90.9% in the assay on MOLT-4 leukemia.
As for `COC(c1ccc2c(c1)OCO2)C(C)Br` (stereo unspecified), the growth in the assay on HCT-15 colon is 103%; with HT29 colon, 88.8%; in the assay with SNB-75 CNS it was 76.6%; in the assay with SNB-19 CNS, 101%; in the assay with U251 CNS it was 96.9%; in the assay on PC-3 prostate, 69.3%. Besides, the growth is 104% in the assay on SK-MEL-5 melanoma; 94.6% in the assay on UACC-62 melanoma; 92.3% in the assay with LOX IMVI melanoma; 103% in the assay on SK-MEL-28 melanoma; 101% in the assay on SK-MEL-2 melanoma; 90.3% with EKVX NSCLC. Moreover, the growth in the assay on SN12C renal is 100%; in the assay on UO-31 renal, 91.8%; in the assay on ACHN renal, 102%; with CAKI-1 renal it was 83.7%; in the assay on A498 renal, 95.6%; in the assay on CCRF-CEM leukemia, 93.3%. For the same compound, the growth in the assay with MOLT-4 leukemia is 91.6%.
As for `O=c1nc(Nc2cccc(Cl)c2)oc2cc(Cl)oc(=O)c12`, the growth was 83.4% in the assay with HCT-15 colon; 85.5% with HT29 colon; 67.2% in the assay on SNB-75 CNS; 94.3% in the assay on SNB-19 CNS; 79.6% in the assay with U251 CNS; 61.8% with PC-3 prostate. The growth was 106% in the assay with SK-MEL-5 melanoma; 78.7% in the assay on UACC-62 melanoma; 73.5% with LOX IMVI melanoma; 85.5% in the assay with SK-MEL-28 melanoma; -14.9% (active) with SK-MEL-2 melanoma; 116% in the assay with EKVX NSCLC. Further, the growth in the assay with SN12C renal was 86.1%; with UO-31 renal, 47.9%; in the assay on TK-10 renal, 98.1%; in the assay on CAKI-1 renal, 79.6%; in the assay with A498 renal it was 103%; in the assay with CCRF-CEM leukemia, 56.7%. Also, the growth in the assay with MOLT-4 leukemia was 21.5%.
